Measured values from PubChem BioAssay AID1259418 (Broad Institute, 2018).
Hit rate of the full screen: of about 3,400 compounds, about 840 (25%) were called active. Inconclusive results (about 11%) are left out. Only a sample is shown. Potency and affinity values are given separately. Unmarked numbers belong to inactive results.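 How the source made its calls: active means fitted half-maximal concentration of signal decrease at or below twice the sample's top tested concentration; inconclusive means flat curve between -70 and -30 percent, or poor fit; inactive means flat within 30 percent, signal rise, or potency above limit.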

assay: T. gondii growth inhibition with IFN-gamma, dose response, cell-based, ME49Luc, HeLa, luciferase, 72 h (AID 1259418); settings: T. gondii ME49Luc in IFN-y HeLa, hits give low values, -100% = high-dose IFN-γ control wells; at 19.5 µM unless noted

SMILES	max activity
CC(C)NC(=O)N1CCC2(CC1)OCCN(CCO)c1ccccc12	20.9%
Cc1ccc(NC(=O)Nc2ccc(-c3nc(-c4ccccc4)co3)cc2)cc1	19.9% [at 0.16 µM]
N#Cc1ccc(-c2ccc3c(c2)[C@H]2[C@H](CCN2C(=O)C2CCCCC2)[C@@H](CO)N3)cc1	27.2% [at 10 µM]
COc1ccc(-c2nc(Cn3nnc(-c4nc(-c5ccc(Cl)cc5)no4)c3C)c(C)o2)cc1	6.38%
CCC(C(=O)N1CCC[C@@H]1C(=O)NCCc1csc(C)n1)c1ccccc1 (stereo partly drawn)	9.81% [at 0.35 µM]
COc1cc(-c2noc(-c3nnn(Cc4nc(-c5ccccc5)oc4C)c3C)n2)cc(OC)c1OC	6.25% [at 0.35 µM]
COc1ccc2c(c1)NC1(CCN(C(=O)c3ccc(C)c(F)c3)CC1)c1cccn1-2	5.27% [at 0.68 µM]
Cc1ccccc1Cn1cccc1CNS(=O)(=O)c1ccc2c(c1)CCC(=O)N2	13.6% [at 2.6 µM]
O=C(CC1N=C2c3ccccc3N=C(SCc3cccc(F)c3)N2C1=O)NCc1cccs1 (stereo not drawn)	-23.9% [at 5 µM]
O=C(CCC1N=C2c3ccccc3N=C(SCc3cccc(Cl)c3)N2C1=O)NCc1ccco1 (stereo not drawn)	24.8% [at 5 µM]
NC(=O)C1(N2CCCCC2)CCN(c2ncc(NC(=O)c3cccc(Cl)c3)cc2C(=O)O)CC1	5.69%
COc1ccc(-c2nc(N3CCc4ccccc43)c3ccccc3n2)cc1	-12.2% [at 0.35 µM]
CCS(=O)(=O)N1CCC(C(=O)NCCc2csc(-c3cccs3)n2)CC1	-17.6%
COc1ccc(-c2nc(Nc3ccc(F)cc3F)c3ccccc3n2)cc1	10.1%
Cc1ccc2c(c1C)-n1cccc1C1(CCN(C(=O)c3ccc(Br)cc3)CC1)N2	7.92% [at 0.16 µM]
COc1cc(C(=O)Nc2ccc(-c3nc(-c4ccc(C)cc4)co3)cc2)cc(OC)c1OC	54.9% [at 10 µM]
C[C@H]1CN([C@@H](C)CO)C(=O)c2cccc(NC(=O)c3ccc(-c4nccs4)cc3)c2O[C@@H]1CN(C)C(=O)Nc1ccc(C(F)(F)F)cc1	30.7% [at 5 µM]
C[C@@H]1CN([C@@H](C)CO)C(=O)c2cccc(NC(=O)NC3CCCCC3)c2O[C@H]1CN(C)Cc1ccc(C(F)(F)F)cc1	7.51%
CCCN(CCC)c1nc(-c2ccc(Cl)cc2)nc2ccccc12	25.7%
COc1ccc(-c2nc(Cn3nnc(-c4nc(-c5cccc(F)c5)no4)c3C)c(C)o2)cc1	5.24% [at 10 µM]
CCOc1ccccc1NC(=O)Nc1ccc(-c2nc(-c3ccc(C)cc3)co2)cc1	-10.4%
O=C(CC1CC1)N[C@H]1CN(C(=O)c2ccoc2)C[C@@H]2CCCO[C@H]21	19.7%
CCc1onc(C)c1C1CCCN1C(=O)c1cc(C(F)(F)F)nn1C (stereo not drawn)	5.66% [at 0.16 µM]
O=C(Nc1ccc(-c2nc(-c3ccccc3)co2)cc1)Nc1ccccc1Cl	29.7% [at 10 µM]
NCCNC(=O)c1nc(-c2ccc(Br)o2)no1	8.96% [at 10 µM]

SMILES	max activity
COc1cccc(-c2nc(C)c(-c3ccc(SCc4ccc(Cl)cc4Cl)nn3)s2)c1	-7.13% [at 1.35 µM]
Cc1nc(-c2ccc(F)cc2)sc1-c1ccc(SCc2ccc(F)cc2)nn1	12.7% [at 5 µM]
COc1cccc(-c2nc(C)c(-c3ccc(SCc4ccc(C)cc4)nn3)s2)c1	22.3% [at 10 µM]
COc1ccc(-c2nc(C)c(-c3ccc(SCc4c(F)cccc4Cl)nn3)s2)cc1	6.69% [at 0.16 µM]
COc1ccc(-c2nc(C)c(-c3ccc(SCc4ccc(C)cc4)nn3)s2)cc1	10.6% [at 2.6 µM]
Cc1nc(-c2ccc(F)cc2)sc1-c1ccc(SCc2c(F)cccc2Cl)nn1	12.7% [at 0.68 µM]
COc1cccc(-c2nc(C)c(-c3ccc(SCc4ccc(Br)cc4)nn3)s2)c1	-17.9%
COc1cccc(-c2nc(C)c(-c3ccc(SCc4ccc(C(F)(F)F)cc4)nn3)s2)c1	7.57% [at 0.16 µM]
Cc1ccc(C)c(-c2coc(-c3ccc(NC(=O)Nc4cc(F)ccc4F)cc3)n2)c1	18.4% [at 0.16 µM]
CCOc1cc(C(=O)Nc2ccc3c(c2)CCC(=O)N3)cc(OCC)c1OCC	7.32%
Cc1ccc(-c2coc(-c3ccc(NC(=O)CC(C)C)cc3)n2)cc1	33%
Clc1ccc(-c2nc(NCc3cccnc3)c3ccccc3n2)cc1	-32.4% [at 0.35 µM]
COc1ccc(-c2nc3c(s2)CN(S(=O)(=O)c2cccs2)CC3)cc1	12.1% [at 0.16 µM]
O=S(=O)(c1cccs1)N1CCCCN2[C@H](C1)[C@@H](c1ccc(/C=C/c3ccccc3)cc1)[C@@H]2CO	11.8% [at 10 µM]
COCCCN1CCc2nc(SCc3nc(-c4cccc(Cl)c4)oc3C)[nH]c(=O)c2C1	33.5% [at 0.35 µM]
O=C(NCC1CC1)C1CN(C(=O)c2ccoc2)CC12CCOCC2 (stereo not drawn)	17.9% [at 10 µM]
Cc1ccc(-n2ncc3c(NC4CCCCCCCCCCC4)ncnc32)c(C)c1	53.2% [at 10 µM]
Oc1[nH]c2ccccc2c1N=Nc1nc(Nc2ccccc2)nc(N2CCOCC2)n1	12.6% [at 10 µM]
CCN(CC)Cc1cn2c(n1)CN(C(=O)c1cnc(C)cn1)CC2	-25.1% [at 10 µM]
CCc1nc(OCC(=O)Nc2cccc(C)c2C)c2ccccc2n1	34.5%
COc1ccccc1CNC(=O)CCC1N=C2c3ccccc3N=C(SCc3cc(=O)n4ccccc4n3)N2C1=O (stereo not drawn)	-7.46% [at 0.16 µM]
CN1CCCN(C(=O)c2cc3c(c4ccccc4n3CC3CC3)n2S(C)(=O)=O)CC1	11.9% [at 5 µM]
CC(C)c1cc(C2CCCN2C(=O)c2cc(C(F)(F)F)nn2C)on1 (stereo not drawn)	9.25% [at 0.35 µM]
COc1ccc(NC(=O)CN2CCC3(CC2)N=C(c2ccc(F)cc2)C(=O)N3)cc1	-27.9% [at 1.35 µM]
O=C(NCCc1csc(-c2ccccc2)n1)[C@H]1CCCN1C(=O)c1ccc(Br)cc1	-11% [at 0.16 µM]

SMILES	max activity
O=C(NCCc1csc(-c2ccccc2)n1)[C@H]1CCCN1C(=O)c1ccc(F)cc1	-10.4% [at 0.16 µM]
Cc1nc(CCNC(=O)[C@H]2CCCN2C(=O)c2ccc(F)cc2)cs1	-9.63% [at 0.16 µM]
Cc1nc(CCNC(=O)[C@H]2CCCN2C(=O)c2cccc(Br)c2)cs1	23.4% [at 0.16 µM]
NC(=O)C1(N2CCCCC2)CCN(c2ccc(NC(=O)c3ccc(Cl)cc3)cc2C(=O)O)CC1	20.8%
CCN1C(=O)CCCC12CCCN(C(=O)c1ccc3ncccc3c1)C2 (stereo not drawn)	-6.92% [at 5 µM]
Cc1ccccc1C(=O)N1CCC(N2CCOCC2)CC1C(=O)O (stereo not drawn)	15.5%
Cc1ccc(C)c(-c2coc(-c3ccc(NC(=O)COc4ccccc4C)cc3)n2)c1	-11.5%
COCC(=O)N1[C@H](C#N)[C@H](c2ccc(C#Cc3ccccc3F)cc2)[C@H]1CO	-13.1% [at 10 µM]
N#C[C@@H]1[C@@H](c2ccc(C#Cc3cccnc3)cc2)[C@@H](CO)N1C(=O)NC1CCCCC1	-10.3% [at 10 µM]
Cc1cc(C)n(C)c(=O)c1C(=O)N1CCOC(C(F)(F)F)C1 (stereo not drawn)	34.4%
Cc1ccc(-c2coc(-c3ccc(NC(=O)CC(C)C)cc3)n2)c(C)c1	14.2% [at 10 µM]
CCN(C)C(=O)c1cnc(-c2noc3cc(N4CCCCC4)ccc23)s1	35.7% [at 10 µM]
COc1ccc(NC(=O)Nc2ccc(-c3nc(-c4cccc(Br)c4)co3)cc2)cc1OC	8.18% [at 0.35 µM]
O=C(Nc1ccc(-c2nc(-c3ccccc3)co2)cc1)Nc1ccc(F)cc1F	65.6%
Cc1ccc(CSC2=Nc3ccccc3C3=NC(CCC(=O)NC4CCCCC4)C(=O)N23)cc1 (stereo not drawn)	-23.8%
O=C(CCC1N=C2c3ccccc3N=C(SCc3cccc(F)c3)N2C1=O)NC1CCCCC1 (stereo not drawn)	-18.1% [at 2.6 µM]
CCOC(=O)CSC1=Nc2ccccc2C2=NC(CCC(=O)NCc3ccc(F)cc3)C(=O)N12 (stereo not drawn)	24.5% [at 2.6 µM]
N#CCSC1=Nc2ccccc2C2=NC(CCC(=O)NCc3ccc(F)cc3)C(=O)N12 (stereo not drawn)	22.5% [at 0.35 µM]
O=C(CC1N=C2c3ccccc3N=C(SCc3cccc(F)c3)N2C1=O)NCc1ccccc1 (stereo not drawn)	-15% [at 1.35 µM]
CCOC(=O)CSC1=Nc2ccccc2C2=NC(CCC(=O)NCc3ccccc3)C(=O)N12 (stereo not drawn)	43.1%
COc1ccccc1CNC(=O)CCC1N=C2c3ccccc3N=C(SCc3ccc(F)cc3)N2C1=O (stereo not drawn)	14.5% [at 0.16 µM]
O=C(CCC1N=C2c3ccccc3N=C(SCc3cccc(F)c3)N2C1=O)NCc1ccco1 (stereo not drawn)	10.2%
C/C=C/c1ccc(C2[C@H]3CNC[C@@H]2N3S(=O)(=O)c2cccc(F)c2)cc1 (stereo partly drawn)	51.2%
